Screens as filed in PubChem BioAssay.
The list is not random: actives were taken first. Their share in the collection is about 3.5%.
MITF primary: blocks human microphthalmia-associated transcription factor; AID 1259374; 650,000 compounds, 0.91% hits; AlphaScreen MITF homodimerization, bead proximity signal; O75030; inhibition, % at 2.6 µM; in the data active = inhibition above about 50%
FBW7 act: activators of human E3 ligase FBW7. Q969H0. AlphaScreen FBW7–phospho-cyclin E peptide binding, activator screen. normalized activity (activation), % at 26.1 µM. 650,000 compounds, 0.13% hits; in the data active = normalized activity above about 1.9%;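 note: purified mutant Fbw7 with reduced substrate affinity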
GPR151 ag: human GPR151 activation | Q8TDV0 | PathHunter beta-arrestin GPR151 cells, luminescence | activation, % at 11.2 µM | 650,000 compounds, 1% hits; in the data active = activation above about 4.9%
TEAD-YAP inh: TEAD-YAP interaction inhibition | HEK-TIYL cells, TEAD-Gal4/YAP UAS-luciferase luminescence | inhibition, % at 9.12 µM | 640,000 compounds, 1.4% hits | AID 1259422; in the data active = inhibition above about 32%
GPR151 conf act: human GPR151 activation, confirmation screen; shares compounds with GPR151 ag; GPR151 PathHunter beta-arrestin cells, luminescence, 90 min; % of EA-reagent control over plate median; activation, % at 11.2 µM; 6,700 tested, under 10 active;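 active = mean percent activation across replicates above the confirmation screen cutoff of 4.91%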
GPR119 ag: activates human GPR119 in a GPR151 counter-screen; shares compounds with GPR151 ag; GPR119 PathHunter beta-arrestin cells, luminescence, 90 min; 0 = compound-well median, 100 = enzyme-acceptor control; activation, % at 11.2 µM; 6,700 compounds, 0.3% hits; AID 1508611;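 active = mean percent activation in the counterscreen above 29.09%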;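 note: counterscreen on off-target GPR119 to flag nonselective hits from the GPR151 activator screen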
Numbers stand for hits; - = inactive; . = no result shown; ! = repeats disagree.

SMILES | MITF primary | FBW7 act | GPR151 ag | TEAD-YAP inh | GPR151 conf act | GPR119 ag
Cc1ccc(CNC(=O)COc2ccccc2C)cc1 | - | - | 7.4 | - | - | -
CN(C)S(=O)(=O)c1ccc(C(=O)Oc2ccc3nc(N4CCOCC4)sc3c2)cc1 | - | - | - | - | . | .
Cc1cc(N2CCCCC2)nc2ccc(NC(=O)c3cccc([N+](=O)[O-])c3)cc12 | - | - | 17 | - | - | -
CCOc1ccc(NC(=O)/C=C/c2ccco2)cc1 | - | - | - | - | . | .
COc1ccc(CN2CCC(O)CC2)c(OC)c1 | - | - | - | - | . | .
CCC1CCCCN1CCN1C(=O)C2C(C(=O)Nc3cccc(C)c3)C3C=CC2(O3)C1C(=O)NC1CCCC(C)C1C (configuration not stated) | - | - | 12.9 | - | - | -
COc1cccc(CN2CCN(C(=O)c3cc(OC)cc(OC)c3)CC2)c1 | - | - | - | - | . | .
COc1ccc(S(=O)(=O)N2N=C(C)Oc3ccccc3C2=O)cc1 | - | - | 5.2 | 44.1 | - | -
C=CCN1C(=O)c2oc3ccccc3c(=O)c2C1c1cccc([N+](=O)[O-])c1 (configuration not stated) | - | - | 5.8 | - | - | -
C[N+](C)(C)C/C=C1/COCO1 | - | - | 14 | - | - | -
Cn1c(SCC(=O)NCCc2ccccc2)nnc1-c1ccncc1 | - | - | 6.1 | - | - | -
COc1cccc(NC(=O)NNC(=O)c2cc3occc3[nH]2)c1 | - | - | 5.0 | - | - | -
O=Cc1cc(Br)ccc1OCC(=O)Nc1ccccc1Cl | - | - | - | - | . | .
Cn1c(=O)c2c(SCCC3OCCO3)nc(C3CCCCC3)nc2n(C)c1=O | - | - | 7.9 | - | - | -
CC1(C)Cc2c(sc3ncnc(NNC(=O)c4ccccc4)c23)CO1 | - | - | 6.3 | - | - | -
CCOc1ccc(-c2[nH]nc3c2C(c2ccccc2F)C(C#N)=C(N)O3)c(OCC)c1 (configuration not stated) | - | - | 7.1 | - | - | -
Cc1cc(=O)oc2cc(O[C@H]3C=C[C@@H](C#CC(C)(C)C)O[C@@H]3CO)ccc12 | - | - | - | . | . | .
CC1(C)CC(=O)C2=C(C1)OC(N)=C(C#N)C2c1ccc(I)o1 (configuration not stated) | - | - | - | - | . | .
N#Cc1c(-c2ccncc2)cc(-c2ccc(Cl)cc2)nc1N | - | - | 5.4 | - | - | -
COc1ccccc1-n1c(-c2ccc(NS(C)(=O)=O)cc2)n[nH]c1=S | - | - | 6.5 | - | - | -
CC1Oc2nc3ccccc3cc2CN(Cc2ccc3c(c2)OCO3)C1=O (configuration not stated) | - | - | - | - | . | .
CCOc1cc2[nH]c(=O)n(Cc3cccc(OC)c3)c(=O)c2cc1OCC | - | - | 8.5 | - | - | -
O=C(CC1(c2ccccc2)CC(=O)N(Cc2cccnc2)C1=O)N1CC[C@@H]2CCCC[C@H]2C1 (some centres not stated) | - | - | 9.5 | - | - | -
O=C(CSc1ccc(-c2ccc3c(c2)OCO3)nn1)N1CCCC1 | - | - | - | - | . | .
CC(O)c1nc2ccccc2n1Cc1cccc(Cl)c1 (configuration not stated) | - | - | 5.2 | - | - | -
SMILES | MITF primary | FBW7 act | GPR151 ag | TEAD-YAP inh | GPR151 conf act | GPR119 ag
CC1=NN(C(=O)c2ccccc2)C(C)(C)C1 | - | - | - | - | . | .
O=C(CCC(=O)N/N=C/c1ccc(O)cc1O)N/N=C\c1ccc(O)cc1O | - | - | - | - | . | .
CCCC(=O)Nc1ccc(NC(=O)c2cnccn2)cn1 | - | - | 8.0 | - | - | -
Cc1cccc(-n2nc([N+](=O)[O-])c(=NCCO)n2O)c1 | - | - | - | - | . | .
Cc1c(C(=O)Nc2cccc(NC(=O)c3cccs3)c2)cccc1[N+](=O)[O-] | - | - | 5.5 | - | - | -
CCCCN1C(=O)C2C(C(=O)Nc3ccc(Cl)c(Cl)c3)C3C=CC2(O3)C1C(=O)NC1CCCCC1 (configuration not stated) | - | - | - | - | . | .
COc1ccc(CC(=O)N2CCOc3ccc(C(O)c4ccccn4)cc3C2)cc1OC (configuration not stated) | - | - | - | - | . | .
